Assay outcomes as filed in PubChem BioAssay.
KKLEB cytotox – CF airway cell cytotoxicity counter-screen. KKLEB CF airway cells viability, ATPlite luminescence, overnight; active compounds read low; cells stimulated with P. aeruginosa culture filtrate. activity change (cytotoxicity), % at 5 µM. 360,000 compounds, 0.36% hits. AID 602141;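 active = corrected activity change at or below -50% at 5 µM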
Shn3 inh set2 – Schnurri-3 reporter inhibition in Clone20 osteoblasts; inhibition, % at 12.5 µM; AID 588674; 360,000 compounds, 0.52% hits; Clone20 osteoblast Shn3 3'UTR firefly luciferase, 24 h;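 active = mean inhibition of at least 75% with every replicate also reaching 75%; inconclusive = mean inhibition at least 75% but some replicate below; inactive = mean inhibition below 75%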;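 also: 0% = median of neutral control wells and 100% = pilot-screen positive control compound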
TRPM1 prom inh – reduces MITF-dependent TRPM1 promoter luciferase signal. SK-MEL-5 TRPM1 promoter luciferase, 24 h. AID 488899. 330,000 compounds, 0.83% hits. inhibition, % at 12.5 µM;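 active = mean inhibition across replicates of 60% or more, whatever share of single replicates reaches that level; inconclusive = some that reach 60%, reason not given; inactive = mean inhibition across replicates below 60%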
CF NFkB inh – blocks PAF-induced NF-kB reporter in cystic fibrosis cells; KKLEB NF-kB-GFP reporter, GFP fluorescence overnight; inhibition, % at 5 µM; 360,000 compounds, 0.86% hits;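 active = at least 50% inhibition at 5 µM, scaled per plate between neutral and stimulator controls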;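 also: PAF is a Pseudomonas aeruginosa culture filtrate used as stimulus; plate controls were PAF-stimulated DMSO wells for no effect and unstimulated DMSO wells for full effect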
HIF-2a block – inhibitors of HIF-2a; 786-0 RCC cells HIF-2a reporter, luciferase luminescence, overnight; inhibition, % at 18.8 µM; 360,000 compounds, 0.72% hits; AID 624352;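 active = inhibition of the luminescence signal of 40% or more relative to plate controls, in a single-dose primary screen at 18.75 µM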
Peg3 promoter – Peg3 promoter activity inhibition | HeLa PEG-Prom luciferase reporter, luminescence, overnight | AID 588405 | inhibition, % at 20 µM | 360,000 compounds, 1.7% hits;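 active = inhibition of at least 50% at 20 µM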
* marks the source's active call; other numbers are inactive results; ? = inconclusive; . = no result shown; ! = not confirmed by another sample. Sampled rows, rich in hits. Any-hit rate of the full collection: about 2.7%.

SMILES	KKLEB cytotox	Shn3 inh set2	TRPM1 prom inh	CF NFkB inh	HIF-2a block	Peg3 promoter
CNC(=S)N(CCCn1ccnc1)Cc1c(F)cccc1Cl	5.4	-4.4	4.7	-5.1	17.4	15.9
O=C(NCC1CCCO1)c1cc2c([nH]c3ccccc32)c(-c2cccc(Cl)c2)n1 (configuration not stated)	1.0	52.1	.	-10.8	-22.1	52.6*
COc1ccc(C2CC(c3cccc(Cl)c3)=NN2c2ccc(S(N)(=O)=O)cc2)cc1 (configuration not stated)	2.2	8.9	-4.3	20.2	-8.4	54.0*
CSCCC(=O)N1CC[C@@H](N2CCN(c3ccccc3F)CC2)[C@H](O)C1	-11.0	-12.7	-1.0	10.6	12.5	8.6
Cc1cc(C)c2nc(N(CCCN(C)C)C(=O)c3ccc4c(c3)OCCO4)sc2c1	-17.0	8.8	-17.4	25.9	-43.1	97.7*
CN(C(=O)CSc1nc2ccccc2n1C)C1CCS(=O)(=O)C1 (configuration not stated)	-10.8	-10.8	-6.3	5.9	-4.5	67.8*
Cn1c(=O)c2c(nc(NCc3ccco3)n2C)n(C)c1=O	0.9	0.0	-5.0	-5.3	-3.6	2.4
COC(=O)[C@@]1(Cc2ccc(F)cc2)[C@H]2c3cc(C(=O)N(C)C)n(CCCNc4ncc(C(F)(F)F)cc4Cl)c3C[C@H]2CN1C(=O)c1ccccc1	.	.	.	.	-6.9	.
C/C(=N/NC(=O)CNC(=O)c1ccccn1)c1ccccc1	1.8	-9.0	-7.9	-1.1	-48.3	-14.0
O=C(Nc1ccccc1)c1ccc2c(c1)OCCO2	0.3	-35.0	-54.3	-6.2	-131.5	-198.7
N#C/C(=C(\O)Cc1ccccc1)c1nc2ccccc2[nH]1	-25.2	89.6*	4.0	22.1	-2.3	16.8
Cc1ccc(-c2nn(-c3ccccc3)cc2NC(=O)CCl)cc1	-34.5	5.0	51.1	25.2	-76.3	105.1*
C[C@@H]1CCCCO[C@H](CN(C)Cc2ccc(Cl)c(Cl)c2)[C@H](C)CN([C@@H](C)CO)C(=O)c2cc(NC(=O)Nc3ccc(F)cc3)ccc2O1	1.8	40.6	.	24.6	-41.7	27.5
COC(=O)C1CCN(C(=O)/C=C/c2ccc3c(c2)OCO3)CC1	1.9	-43.7	-43.8	3.0	-102.8	-213.3
COc1ccc(/C=C/C(=O)C(C)(C)C)cc1OC	2.7	-1.2	0.8	-2.5	-11.5	82.8*
O=C(NNc1nc2ccc(Cl)cc2s1)c1cc(-c2cccs2)nc2ccccc12	-18.9	2.2	6.3	37.5	14.4	87.1*
CCCCN(C(C)=O)c1ccc2c(c1)C1CC2CCN1C(=O)OCc1ccccc1 (configuration not stated)	-17.1	89.6*	19.4	9.2	1.1	10.5
CCc1c(C)c(C#N)c2nc3ccccc3n2c1NC	-8.6	4.0	3.4	11.6	0.6	29.3
COc1ccc(-c2nn(-c3ccccc3)cc2/C=C/C(=O)OCC(=O)Nc2ccccc2C#N)cc1	-70.1*	51.3	40.7	66.6*	18.1	48.0
CCOc1cc2[nH]c(=S)n(CCc3ccc(OC)c(OC)c3)c(=O)c2cc1OCC	-4.5	39.2	17.7	1.7	12.5	64.0*
O=C(N/N=C/c1ccccn1)c1[nH]c2ccc([N+](=O)[O-])cc2c1-c1ccccc1	-12.1	31.2	9.5	-7.1	-9.8	54.6*
O=C(NCCOc1ccccc1)c1ccccc1Cl	12.6	-9.1	-74.1	-9.0	-163.2	-168.7
COc1cc(CNC2CCCCCCC2)cc(Cl)c1OCC(N)=O	14.0	-2.1	7.1	-11.6	20.0	2.0
COC(=O)C1=C(C)N(Cc2ccccc2)C(=NCc2cccc(Cl)c2)N[C@H]1c1cccc(F)c1	-53.1*	-0.3	94.8*	60.0*	2.4	103.6*
COc1ccc(C2(c3ccc(OC)cc3)NC(=O)N(CC(=O)NCC(C)c3ccccc3)C2=O)cc1 (configuration not stated)	-9.8	-3.0	3.0	-17.5	17.9	18.0
SMILES	KKLEB cytotox	Shn3 inh set2	TRPM1 prom inh	CF NFkB inh	HIF-2a block	Peg3 promoter
Cc1ccc(C2(CCNS(=O)(=O)c3ccc(C)cc3)CCOC(C(C)C)C2)cc1 (configuration not stated)	-4.9	30.0	4.6	-11.4	16.3	9.6
COc1cc(OC)cc(-c2oc(=O)c3cc(OC)c(OC)cc3c2C(F)(F)F)c1	-6.6	-1.5	69.9*	-1.9	0.5	17.8
Cc1cc(C)n2nc(CNS(=O)(=O)c3ccc(CC(C)C)cc3)nc2n1	1.2	4.3	-2.1	11.6	-2.1	-8.7
Cc1cnc(NC(=O)c2cc3c(s2)CCCC3)s1	-51.0*	26.9	8.0	-6.4	-12.6	5.6
COc1ccc(/C=C2\Cc3ccccc3C2=O)cc1OC	8.5	-16.1	-5.3	-23.6	-92.6	-37.8
Cc1cc(C2CCCCC2)n(O)c(=O)c1	-16.2	60.8	78.2*	19.6	19.7	50.6*
C=CCC[C@@H](Cc1ccc(F)cc1)C(=O)OC[C@@H](Cc1c[nH]c2ccccc12)NC(=O)[C@H](CC=C)CC(=O)N(CCO)Cc1ccccc1	-1.6	49.9	10.0	27.2	5.7	52.3*
Cn1ccnc1C(=O)c1cccc(Br)c1	5.6	-6.4	-6.2	-3.4	-37.5	-55.2
COc1ccc(C(CNC(=O)CCNS(=O)(=O)c2ccc(C)cc2)N2CCOCC2)cc1 (configuration not stated)	-9.4	0.8	-5.7	20.7	-1.6	2.3
O=C(O)c1cn(-c2ccc(F)cc2)c2cc(N3CCNCC3)c(F)cc2c1=O	-17.0	2.4	-6.5	-4.5	4.6	-16.7
CC(C)(C)c1ccc(S(=O)(=O)/N=C2\C=C(NS(=O)(=O)c3ccccc3)C(=O)c3ccccc32)cc1	-16.1	-6.5	6.0	82.1*	-10.1	28.6
CCCCCCSc1cccc(-c2nc3ccccn3c2NCc2ccccc2)c1	-4.1	10.3	-4.2	4.4	-131.5	73.7*
CC(=O)c1c(C)oc2c1C(=O)c1ccccc1C2=O	-26.0	-4.6	78.6*	86.1*	17.1	42.1
Cc1ccc(C(=O)NC2CCN(CC(=O)NC3CCC(C)CC3)CC2)cc1 (configuration not stated)	-1.8	0.0	2.7	5.6	-6.1	-3.8
C=CCNC(=S)N/N=C(\C)c1ccccn1	-19.3	91.5*	58.8	19.5	10.7	74.7*
CCOC(=O)N1CCc2cc(OC)c(OC)c3c2c1cc1cc(OC)c(OC)cc13	-6.7	4.8	22.2	6.5	-28.3	50.8*
O=C(NC(=Nc1nc2ccccc2o1)NC(=O)c1ccccc1)c1ccccc1	8.2	-13.7	-55.5	-19.7	-185.9	-94.8
